Shown are actives, neighbours in structure and some others; about 3.5% of the full set was active somewhere.
ERb coact inh: inhibitors of ERβ-SRC1 coactivator interaction, primary screen, biochemical, TR-FRET, ERβ LBD, SRC-1 peptide | Estrogen receptor beta (Homo sapiens), Q92731 | TR-FRET ER-beta LBD / SRC1-Cy5 peptide binding; receptor agonist-loaded with 1 µM estradiol | inhibition, % at 25.6 µM | 86,000 compounds, 1.3% hits | AID 633, 2007;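 active = compounds whose percent inhibition of the receptor-coactivator binding signal exceeds about 50% in the single-dose screen, limit read from the data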
ERa SRC1 pot: enhancers of ERα–SRC-1 coactivator binding, primary screen, biochemical, TR-FRET, ERα LBD, low estradiol; TR-FRET ERalpha-LBD/SRC-Cy5 coactivator binding, 2 h; 100 = basal binding, no effect; coactivator binding (% of control), % at 25.6 µM; 86,000 compounds, 1.3% hits; AID 639, 2007; Estrogen receptor (Homo sapiens), P03372; in the data active = activity above about 200%;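 note: binding measured in presence of low estradiol as agonist stimulus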
CD11b adhes inh: inhibitors of CD11b/CD18 adhesion to fibrinogen, primary screen, K562 cells, luminescence; 93,000 compounds, 0.54% hits; Integrin beta-2 (Homo sapiens) + Integrin alpha-M (Homo sapiens), P05107+P11215; inhibition, % at 10 µM; ATPlite luminescence; Mn2+ added to activate the integrin;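 active = primary inhibition of 50% or more at 10 µM, then 40% or more on retest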
ERa SRC1 inh: ERα–SRC-1 coactivator interaction inhibitors, primary screen, biochemical, TR-FRET, ERα LBD, estradiol-bound | Estrogen receptor (Homo sapiens), P03372 | TR-FRET ER-alpha LBD / SRC-1 peptide | inhibition, % at 25.6 µM | 86,000 compounds, 1.7% hits | AID 629, 2007; in the data active = inhibition above about 50%
CD11b adhes enh: enhancers of CD11b/CD18 adhesion to fibrinogen, primary screen, K562 cells, luminescence; ATPlite luminescence; activation, % at 10 µM; 93,000 compounds, 0.07% hits;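 active = 10 µM primary screen giving 50% or more activity, confirmed by 40% or more on retest at that dose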
FAK blocker: FAK kinase inhibitors, primary screen, biochemical; AID 727, 2007; Focal adhesion kinase 1 (Homo sapiens), Q05397; 97,000 compounds, 0.84% hits; biochemical FAK kinase activity assay; inhibition, %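 (tested at 7 µM)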
Target sequence (Q05397 whole entry, looked up): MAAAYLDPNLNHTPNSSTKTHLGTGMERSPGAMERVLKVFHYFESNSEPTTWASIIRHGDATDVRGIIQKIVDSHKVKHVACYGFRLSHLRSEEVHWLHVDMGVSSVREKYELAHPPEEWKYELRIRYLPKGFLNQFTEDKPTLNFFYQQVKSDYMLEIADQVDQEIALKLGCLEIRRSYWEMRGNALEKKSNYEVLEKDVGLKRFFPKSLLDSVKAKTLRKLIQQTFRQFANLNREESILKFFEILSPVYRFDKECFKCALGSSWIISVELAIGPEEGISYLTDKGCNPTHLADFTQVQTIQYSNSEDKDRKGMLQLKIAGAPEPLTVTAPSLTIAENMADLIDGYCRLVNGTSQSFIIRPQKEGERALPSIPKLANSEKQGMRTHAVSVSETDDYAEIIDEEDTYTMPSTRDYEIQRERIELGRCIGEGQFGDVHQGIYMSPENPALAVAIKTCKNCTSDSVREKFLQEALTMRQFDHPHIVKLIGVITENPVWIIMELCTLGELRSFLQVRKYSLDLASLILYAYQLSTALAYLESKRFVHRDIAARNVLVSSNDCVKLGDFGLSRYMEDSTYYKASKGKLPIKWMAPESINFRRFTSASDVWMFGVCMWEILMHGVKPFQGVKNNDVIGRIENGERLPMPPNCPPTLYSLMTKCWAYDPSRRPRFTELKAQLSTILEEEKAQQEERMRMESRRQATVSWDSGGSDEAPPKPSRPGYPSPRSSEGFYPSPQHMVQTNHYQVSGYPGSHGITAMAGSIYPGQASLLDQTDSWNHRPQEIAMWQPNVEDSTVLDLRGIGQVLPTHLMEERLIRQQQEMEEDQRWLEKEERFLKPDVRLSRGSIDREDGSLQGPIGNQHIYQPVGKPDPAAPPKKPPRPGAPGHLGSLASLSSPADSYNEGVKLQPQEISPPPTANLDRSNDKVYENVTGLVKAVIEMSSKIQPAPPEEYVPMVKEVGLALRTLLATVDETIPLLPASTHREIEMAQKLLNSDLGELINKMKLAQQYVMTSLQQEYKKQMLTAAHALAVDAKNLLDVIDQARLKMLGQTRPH
FAK inh conf: FAK kinase inhibitors, retest, confirmation, biochemical; shares compounds with FAK blocker; FAK kinase biochemical inhibition assay; inhibition, % at 7 µM; 750 compounds, 28% hits; AID 794, 2007
Each line names hits and unclear results; the compound was inactive in the other large screens (follow-up assays come after a bar, where shown); [ ] = dose if it differs, or a comment. Cut-off read from the data, not from the text of the source, unless noted: active = inhibition above about 19%; inactive = the rest.

COc1ccc(Cc2nc(C(=O)Nc3ccccc3)cs2)cc1	CD11b adhes inh 88.3
Cn1c(=O)c2ncn(CC(=O)Nc3ccc(N4CCOCC4)cc3)c2n(C)c1=O	none (no result: ERb coact inh, ERa SRC1 pot, ERa SRC1 inh)
COCCNC(=O)c1c(N)n(-c2cccc(C)c2)c2nc3ccccc3nc12	none
CCN(CC)c1ncnc2ccc(Br)cc12	FAK blocker 45 (no result: CD11b adhes inh, CD11b adhes enh) | FAK inh conf inactive
Clc1ccc(CSc2nnc(CN3CCOCC3)n2-c2ccccc2)cc1Cl	none (no result: ERb coact inh, ERa SRC1 pot, ERa SRC1 inh)
O=C(CNCC1CCCO1)Nc1ccccc1N1CCCCCC1 (stereo not given)	none (no result: CD11b adhes inh, CD11b adhes enh)
Cc1cc(C)c2[nH]c(=O)c(C(c3nnnn3C(C)(C)C)N3CCN(C(=O)c4ccco4)CC3)cc2c1 (stereo not given)	none
CSCCC(NC(=O)OCc1ccccc1)C(=O)O (stereo not given)	none (no result: CD11b adhes inh, CD11b adhes enh)
CCc1nc(SCC(=O)c2cccs2)c2oc3ccccc3c2n1	ERa SRC1 pot 224 (no result: CD11b adhes inh, CD11b adhes enh)
CCOC(=O)Cc1cc(=O)n2[nH]c(-c3ccc(Cl)cc3)cc2n1	none
Nn1c(SCC(=O)Nc2ccc3c(c2)OCO3)nnc1-c1ccncc1	none
COc1ccccc1NC(=S)N(CCc1nc2cc(C)c(C)cc2[nH]1)Cc1cccnc1	none (no result: ERb coact inh, ERa SRC1 pot, CD11b adhes inh, ERa SRC1 inh, CD11b adhes enh)
C=CCn1c(SCC(=O)NC2CCS(=O)(=O)C2)nc2scc(C3CC3)c2c1=O (stereo not given)	none
N#Cc1c(N)sc2c1CCCCCC2	none (no result: FAK blocker)
CCOC(=O)c1cnc2ccc(OC)cc2c1Nc1ccc2c(c1)OCCO2	FAK blocker 24 (no result: ERb coact inh, ERa SRC1 pot, ERa SRC1 inh) | FAK inh conf inactive
O=c1cc(CSc2nc3ccccc3[nH]2)c2ccccc2[nH]1	none
COc1c(F)c(F)c(C(=O)Nc2ccc3oc(-c4ccncc4)nc3c2)c(F)c1F	none
COc1ccccc1C(=O)Nc1ccc2oc(-c3ccc(F)cc3)nc2c1	ERa SRC1 pot 252
COC(=O)C(CCCCNC(=O)OCc1ccccc1)NC(=O)CN (stereo not given)	ERa SRC1 inh 91.4[fluorescence artefact?]
CS(=O)(=O)N1CCC(C(=O)Nc2ccc(Br)cc2F)CC1	none
Cc1ccc(C)c(Cn2c(=O)n(CCC(=O)NCc3ccco3)c(=O)c3sccc32)c1	ERa SRC1 pot 204.6
Cc1cc(C)c(NC(=O)CS(=O)CC(=O)NCCCc2ccccc2)c(C)c1 (stereo not given)	none (no result: ERb coact inh, ERa SRC1 pot, CD11b adhes inh, ERa SRC1 inh, CD11b adhes enh)
CCOc1ccc(NC(=O)CCCc2cc(-c3ccc(OCC)cc3)on2)cc1	ERa SRC1 pot 204
COC(=O)c1nc2ccc(C)cn2c1F	none
Cc1cc(OCC(=O)Nc2ccc3oc(-c4ccncc4)nc3c2)ccc1Cl	ERa SRC1 pot 204[fluorescence artefact?]
Cc1ccc(NC(=O)Cn2cnc3c(=O)n(C)c(=O)n(C)c32)c(C)c1	none
CCOC(=O)c1cnc2ccc(C(=O)OC)cc2c1Nc1ccc2c(c1)OCCO2	FAK blocker 36 (no result: ERb coact inh, ERa SRC1 pot, CD11b adhes inh, ERa SRC1 inh, CD11b adhes enh) | FAK inh conf inactive
O=C1NCCc2c1[nH]c1c(Cl)ccc(Cl)c21	FAK blocker 73 | FAK inh conf 62
CCCN(CCC)C(=O)CSc1nc2n[nH]c(C)c2c(=N)n1-c1ccc(OC)cc1	FAK blocker 22 (no result: ERb coact inh, ERa SRC1 pot, ERa SRC1 inh) | FAK inh conf inactive
Cc1ccc(S(=O)(=O)Nc2ccc3nc(C)sc3c2)cc1	none
O=[N+]([O-])C1=CC=C2C(=NC3(CCCCC3)N2O)C1=NCCO	none (no result: ERb coact inh, ERa SRC1 pot, CD11b adhes inh, ERa SRC1 inh, CD11b adhes enh)
Cc1cc(C)cc(-n2c(=O)c3sccc3n(CC(=O)NCc3ccco3)c2=O)c1	ERb coact inh 79.9[fluorescence artefact?]
O=C1c2sc3nc4ccccc4n3c2C(=O)N1c1ccccc1Cl	none
Cn1c(SCC(=O)Nc2ccc3nc(SCC(=O)N4CCCC4)sc3c2)nnc1-c1ccccc1	FAK blocker 25 (no result: ERb coact inh, ERa SRC1 pot, ERa SRC1 inh) | FAK inh conf inactive
O=C(CCN1CCN(CCC(=O)c2ccccc2)CC1)c1ccccc1	none (no result: CD11b adhes inh, CD11b adhes enh, FAK blocker)
CCOC(=O)N1CCC(NC(=O)c2cccn3c(=O)c4cc(Br)ccc4nc23)CC1	ERa SRC1 pot 288[fluorescence artefact?], ERa SRC1 inh 60[fluorescence artefact?]
CC(C)(C)C(=O)NC(=C(Cl)Cl)P(=O)(O)O	FAK blocker 66 (no result: ERb coact inh, ERa SRC1 pot, ERa SRC1 inh) | FAK inh conf 52
COc1ccc(C(=O)Nc2ccc3oc(-c4cccc(F)c4)nc3c2)cc1OC	none (no result: FAK blocker)
COc1ccc(CN2C(=O)c3cccnc3C2Nc2cc(Cl)ccc2OC)cc1 (stereo not given)	ERa SRC1 pot 357[fluorescence artefact?] (no result: FAK blocker)
N#Cc1c(-c2ccco2)cc(-c2ccccn2)nc1N	ERb coact inh 63[fluorescence artefact?], ERa SRC1 inh 78[fluorescence artefact?]
O=C(Nc1ccccc1)c1ccc2nc(-c3ccco3)c(-c3ccco3)nc2c1	ERb coact inh 88[fluorescence artefact?], ERa SRC1 inh 90[fluorescence artefact?], FAK blocker 21 | FAK inh conf inactive
CCCSc1nc2c(c(=O)n1-c1ccc(OCC)cc1)SCC2	none (no result: FAK blocker)
COC(=O)c1ccc(CSc2ncn[nH]2)o1	ERb coact inh 86[fluorescence artefact?]
O=C(CSc1ncnc2c1oc1ccccc12)Nc1nc2ccccc2s1	none
O=C(Cn1c(=O)oc2cc(S(=O)(=O)N3CCCC3)ccc21)Nc1cccc(C(F)(F)F)c1	ERa SRC1 pot 234[fluorescence artefact?], ERa SRC1 inh 60[fluorescence artefact?], FAK blocker 26 | FAK inh conf inactive
O=C(c1ccc2nc(-c3ccco3)c(-c3ccco3)nc2c1)N1CCN(c2ncccn2)CC1	ERb coact inh 86[fluorescence artefact?], ERa SRC1 inh 76[fluorescence artefact?], FAK blocker 55 | FAK inh conf inactive
CCCCNC(=O)Nc1ccnn1C1CCCCC1	none (no result: FAK blocker)
Cc1cc(C(=O)CN2C(=O)NC(Cc3c[nH]c4ccccc34)C2=O)c(C)n1C (stereo not given)	ERb coact inh 94[fluorescence artefact?]
FC(F)Sc1ccc(NC(=S)NC2CCCCC2)cc1	none
Cc1cc(C(F)F)n2nc(C(=O)Nc3ccc(S(=O)(=O)N4CCCC4)cc3)nc2n1	none
Cc1onc(-c2c(Cl)cccc2Cl)c1C(=O)NCC1CCCO1 (stereo not given)	none
Cc1cc(OCC(=O)Nc2ccncc2)cc(C)c1Br	CD11b adhes inh 84
CSCCC1NC(=O)NC1=O (stereo not given)	ERa SRC1 inh 62 (no result: FAK blocker)
CCCCSc1nnc2c(n1)[nH]c1ccccc12	ERa SRC1 inh 56
C=CCn1c(SCC(=O)NC(=O)NCc2ccco2)nc2sc(CC)cc2c1=O	ERb coact inh 65, ERa SRC1 inh 74 (no result: FAK blocker)
O=C(NCc1ccc2c(c1)OCO2)C1CCC(CNc2c(N3CCCCC3)c(=O)c2=O)CC1 (stereo not given)	none (no result: ERb coact inh, ERa SRC1 pot, ERa SRC1 inh)
COCCCNC(=O)c1sc2ncnc(N3CCc4ccccc4C3)c2c1C	FAK blocker 22.9 (no result: CD11b adhes inh, CD11b adhes enh)
O=C(Cn1c(=O)c(=O)n(Cc2ccccc2)c2ccc(Cl)cc21)Nc1cccc(F)c1	none (no result: ERb coact inh, ERa SRC1 pot, ERa SRC1 inh, FAK blocker)
O=C(C1CC1)N1CCc2cc(Br)cc(S(=O)(=O)N3CCOCC3)c21	none

High-throughput results from PubChem.
